Data on 15 molecules can be found in PubChem BioAssay (Tox21).

Several values for one entry are separate records, joined by “and”; a condition that tells them apart may be missing. Equal values may be shown once. Results filed as inconclusive are left out. The source holds several records for some structures; these can differ, active in one and inactive in another. Activity calls are given as the source filed them. Unless noted, the call rests on the fitted dose curve; in most records, active means well fitted curve in the direction sought with a large enough effect in the repeat runs; inconclusive means weak or mixed curves; inactive means no such curve, though single readings can be large; an effect the other way counts as inactive or inconclusive.

Assay [1] is described as follows: qHTS assay to test for compound auto fluorescence at 535 nm (green) in HEK293 cells (AID 720680).
Assay [2] in a line: qHTS assay to test for compound auto fluorescence at 460 nm (blue) in HEK293 cell free culture (AID 720681). The essentials:
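Test compounds were pinned into cell-free culture medium (DMEM with 10% FBS) and fluorescence was read directly at Ex/Em 405/460 nm. Signals were expressed as fluorescence equivalents of triamterene, with DMSO vehicle as control.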

The nature of assay [3]: qHTS assay to test for compound auto fluorescence at 535 nm (green) in HEK293 cell free culture (AID 720682). The essentials:
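Fluorescein serves as the green reference fluorophore; each compound's intrinsic emission at 535 nm (excitation 485 nm) is reported as an equivalent amount of that dye, measured in serum-containing DMEM without cells.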

The nature of assay [4]: qHTS assay to test for compound auto fluorescence at 590 nm (red) in HEK293 cell free culture (AID 720683). The gist of the method:
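Tox21 10K library compounds were pinned into cell-free DMEM with 10% FBS and fluorescence was read at excitation 540 nm. Activity is expressed as Rose Bengal sodium equivalency.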
For orientation: In qHTS, concentration-response curves come from the screen itself.

A short description of assay [5]: qHTS assay to test for compound auto fluorescence at 590 nm (red) in HepG2 cell free culture (AID 720684). The essentials:
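Measured in medium alone (MEM containing 10% FBS) following pintool addition of compound; emission at 590 nm with 540 nm excitation, referenced to Rose Bengal sodium.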

A short description of assay [6]: qHTS assay to test for compound auto fluorescence at 460 nm (blue) in HepG2 cell free culture (AID 720685). The gist of the method:
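Compound (23 nL) or DMSO pinned into cell-free MEM with 10% FBS; blue fluorescence read at 405/460 nm excitation/emission, expressed as auto-fluorescence equivalency to triamterene.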

The nature of assay [7]: qHTS assay to test for compound auto fluorescence at 535 nm (green) in HepG2 cell free culture (AID 720686).
A short description of assay [8]: qHTS assay to test for compound auto fluorescence at 460 nm (blue) in HepG2 cells (AID 720687). The essentials: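 Cells (2,000/well in MEM with 10% FBS) attached overnight at 37 C, then were exposed to compound or DMSO for 1 hr at 37 C, 5% CO2. Fluorescence read at Ex/Em 405/460 nm, expressed as triamterene-equivalent signal.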
Assay [9] concerns the target Glucocorticoid receptor (Homo sapiens) (UniProt P04150). Briefly: qHTS assay to identify small molecule agonists of the glucocorticoid receptor (GR) signaling pathway (AID 720691; active means well fitted activation curve with a large enough effect in the signal ratio in the repeat runs, not every such curve was filed as active; the % refers to the signal ratio). The gist of the method:
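Reporter read-out: fluorescence intensity following 2 h room-temperature LiveBLAzer B/G FRET substrate loading. Prior step: GR-bla HeLa cells held 4 h, then treated 18 h at 37 C.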

The target is the same in assay [10]. Briefly: qHTS assay to identify small molecule antagonists of the glucocorticoid receptor (GR) signaling pathway (AID 720692; active means well fitted inhibition curve with a large enough effect in the signal ratio in the repeat runs, not every such curve was filed as active; the % refers to the signal ratio). The essentials:
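Dexamethasone (5 nM final) stimulated a stably integrated GRE-beta-lactamase reporter in HeLa cells during 18 h co-incubation with compounds; signal was quantified as fluorescence intensity of B/G FRET substrate after 2 h.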

Assay [11] in a line: qHTS assay to identify small molecule antagonists of the glucocorticoid receptor (GR) signaling pathway - cell viability counter screen (AID 720693). Further: nearly all actives have a fitted effect of over 55% in size.
A short description of assay [12]: qHTS assay for identifying genotoxic compounds that show differential cytotoxicity against isogenic chicken DT40 cell lines with known DNA damage response pathways - wild type cell line (AID 743012). Further: nearly all actives have a fitted effect of over 60% in size. The essentials:
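Using parental DT40 (300 cells/well), compounds delivered in DMSO incubate 40 h at 37 C/5% CO2. CellTiter-Glo reagent then stands 30 min at room temperature, and luminescence gives cell viability.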

Assay [13] is described as follows: qHTS assay for identifying genotoxic compounds that show differential cytotoxicity against isogenic chicken DT40 cell lines with known DNA damage response pathways - Rev3 mutant cell line (AID 743014). Further: nearly all actives have a fitted effect of over 55% in size. Further: potency means the concentration at half of the fitted maximal effect.
The nature of assay [14]: qHTS assay for identifying genotoxic compounds that show differential cytotoxicity against isogenic chicken DT40 cell lines with known DNA damage response pathways - Rad54/Ku70 mutant cell line (AID 743015). Further: nearly all actives have a fitted effect of over 60% in size.
Assay [15] in a line: qHTS assay to identify small molecule antagonists of the androgen receptor (AR) signaling pathway - cell viability counter screen (AID 743033; further: nearly all actives have a fitted effect of over 45% in size).
For assay [16], the target named is Androgen receptor (Homo sapiens) (UniProt P10275). Briefly: qHTS assay to identify small molecule antagonists of the androgen receptor (AR) signaling pathway (AID 743035; active means well fitted inhibition curve with a large enough effect in the signal ratio in the repeat runs, not every such curve was filed as active; the % refers to the signal ratio). The essentials: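 Using qHTS, AR-UAS-bla GripTite HEK293 cells received compound, then R1881, and were cultured 16 h at 37C/5% CO2 before a 2 h room-temperature LiveBLAzer B/G FRET substrate step and fluorescence measurement.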

The target is the same in assay [17]. Briefly: qHTS assay to identify small molecule agonists of the androgen receptor (AR) signaling pathway using the MDA cell line (AID 743040; further: nearly all actives have a fitted effect of over 20% in size; further: potency means the concentration at half of the fitted maximal effect). The gist of the method: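 Luminescence from ONE-Glo, read after 30 min at room temperature, reflects MMTV-driven luciferase in MDA-kb2 cells (AR- and GR-responsive). Treatment lasted 16 h at 37C, 0% CO2.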
Assay [18] can be described thus: qHTS assay to identify small molecule antagonists of the androgen receptor (AR) signaling pathway using the MDA cell line - cell viability counter screen (AID 743041; further: nearly all actives have a fitted effect of over 45% in size). The gist of the method:
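Viability counter screen run alongside the AR antagonist reporter: cells seeded 5 h before compound, R1881 added, 16 h incubation at 37C without CO2, fluorescent CellTiter-Fluor signal quantified.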

Assay [19] addresses Androgen receptor (Homo sapiens) (UniProt P10275). Briefly: qHTS assay to identify small molecule antagonists of the androgen receptor (AR) signaling pathway using the MDA cell line (AID 743042; further: nearly all actives have a fitted effect of over 55% in size). The essentials: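 MDA-kb2 cells (human breast carcinoma, stably carrying an MMTV-luciferase reporter responsive to AR and GR) were plated at 3,000 cells/well and preincubated 5 hr at 37C, then given compound plus R1881 agonist for 16 h. ONE-Glo luminescence was read.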

Assay [20] can be described thus: qHTS assay to identify small molecule antagonists of the thyroid receptor (TR) signaling pathway - cell viability counter screen (AID 743064). Further: nearly all actives have a fitted effect of over 50% in size. The essentials:
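Fluorescence from CellTiter-Fluor, added after 23.5 h exposure at 37 °C, reported viability of GH3.TRE-Luc cells co-treated with compound and 1 nM T3. Measured in the same wells as the luciferase TR readout.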

Sequence of Androgen receptor (Homo sapiens) (P10275 whole entry, looked up): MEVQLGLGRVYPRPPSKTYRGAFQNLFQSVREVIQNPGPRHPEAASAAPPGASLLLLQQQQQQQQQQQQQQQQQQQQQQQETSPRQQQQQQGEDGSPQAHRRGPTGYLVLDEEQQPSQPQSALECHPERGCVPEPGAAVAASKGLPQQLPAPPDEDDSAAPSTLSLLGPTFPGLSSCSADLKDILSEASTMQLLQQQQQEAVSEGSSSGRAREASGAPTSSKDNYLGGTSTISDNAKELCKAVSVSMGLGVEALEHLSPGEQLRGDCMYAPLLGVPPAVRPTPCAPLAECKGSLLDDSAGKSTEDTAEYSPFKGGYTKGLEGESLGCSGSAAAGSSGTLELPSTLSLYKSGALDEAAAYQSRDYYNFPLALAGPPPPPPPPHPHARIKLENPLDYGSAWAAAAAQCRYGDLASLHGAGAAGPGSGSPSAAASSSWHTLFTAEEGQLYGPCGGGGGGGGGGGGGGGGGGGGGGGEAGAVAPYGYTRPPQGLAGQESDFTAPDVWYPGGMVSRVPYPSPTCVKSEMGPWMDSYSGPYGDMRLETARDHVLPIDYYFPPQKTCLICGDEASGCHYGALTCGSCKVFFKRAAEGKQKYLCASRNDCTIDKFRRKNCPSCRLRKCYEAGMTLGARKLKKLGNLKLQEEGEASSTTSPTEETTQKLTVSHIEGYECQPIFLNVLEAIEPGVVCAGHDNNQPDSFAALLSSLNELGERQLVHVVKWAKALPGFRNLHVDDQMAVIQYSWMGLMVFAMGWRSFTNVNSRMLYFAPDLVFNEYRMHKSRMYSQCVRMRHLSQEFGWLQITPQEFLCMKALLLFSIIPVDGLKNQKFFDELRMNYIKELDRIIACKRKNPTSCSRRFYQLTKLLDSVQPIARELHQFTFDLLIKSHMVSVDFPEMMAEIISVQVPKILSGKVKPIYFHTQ
Sequence of Glucocorticoid receptor (Homo sapiens) (P04150 whole entry, looked up): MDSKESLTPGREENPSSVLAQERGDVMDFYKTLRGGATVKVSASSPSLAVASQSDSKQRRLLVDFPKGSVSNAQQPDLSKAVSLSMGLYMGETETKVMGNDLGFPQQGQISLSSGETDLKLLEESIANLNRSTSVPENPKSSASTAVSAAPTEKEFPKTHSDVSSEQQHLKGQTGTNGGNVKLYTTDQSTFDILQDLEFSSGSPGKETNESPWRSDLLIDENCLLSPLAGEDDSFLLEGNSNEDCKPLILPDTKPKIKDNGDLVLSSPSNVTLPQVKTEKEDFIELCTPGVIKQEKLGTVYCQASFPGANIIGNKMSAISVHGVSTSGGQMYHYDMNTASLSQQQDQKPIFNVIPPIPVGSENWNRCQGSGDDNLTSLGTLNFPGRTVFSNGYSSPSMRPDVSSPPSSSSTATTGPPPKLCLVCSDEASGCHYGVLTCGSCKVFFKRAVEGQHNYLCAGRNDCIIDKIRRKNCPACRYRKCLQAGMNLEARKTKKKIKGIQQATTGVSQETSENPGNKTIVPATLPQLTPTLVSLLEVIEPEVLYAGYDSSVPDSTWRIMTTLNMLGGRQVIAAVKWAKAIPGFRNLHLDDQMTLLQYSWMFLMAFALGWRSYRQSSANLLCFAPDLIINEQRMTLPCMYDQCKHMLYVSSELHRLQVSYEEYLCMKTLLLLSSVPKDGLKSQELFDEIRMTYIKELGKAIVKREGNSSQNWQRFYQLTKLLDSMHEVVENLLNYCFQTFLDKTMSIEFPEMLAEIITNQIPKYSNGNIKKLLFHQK

`OC[C@H]1O[C@@H](O[C@H]2[C@H](O)[C@@H](O)[C@H](O)O[C@@H]2CO)[C@H](O)[C@@H](O)[C@H]1O`: the call in assay [1], in assay [2], in assay [3], in assay [4], in assay [5] and in [6] was inactive. Moreover, the result in assay [7], in assay [8], in assay [11], in assay [15] and in assay [19] was inactive. Further, the Potency entry in assay [9], in assay [10], in assay [12], in assay [13], in assay [14] and in assay [16] was “inactive” each time. The Potency result in assay [17], in [18] and in [20] was “inactive” throughout.
`CN(C)Cc1ccccc1`: the call in [1], in assay [2], in assay [3], in [4], in [5] and in assay [6] was inactive. Besides, the molecule was classed as inactive in assay [7], in assay [8], in [11], in assay [15] and in [19]. In addition, the Potency entry in assay [9], in assay [10], in assay [12], in assay [13], in [14] and in assay [16] was “inactive” throughout. Moreover, the Potency result in assay [17], in assay [18] and in assay [20] was “inactive” throughout.
As for `CN1C(=O)CC(c2ccccc2)C1=O` (configuration not stated), the molecule was classed as inactive in assay [1], in assay [2], in assay [3], in assay [4], in assay [5] and in [6]. Besides, the call in [7], in [8] and in assay [11] was inactive. Further, the Potency entry in [9], in [10], in assay [13], in assay [14] and in assay [18] was “inactive” throughout.
Consider `NCCC(O)(P(=O)(O)O)P(=O)(O)O`, for which the molecule was called inactive in assay [1], in assay [2], in [3], in assay [4], in assay [5] and in assay [6]. Moreover, the outcome in assay [7], in [8], in [11] and in [15] was inactive. In addition, the Potency entry in assay [9], in assay [10], in assay [12], in assay [13], in assay [14] and in [18] was “inactive” each time.
As to `C[C@@H](N)C(=O)O`, the result in assay [1], in assay [2], in [3], in assay [4], in assay [5] and in [6] was inactive. Besides, the outcome in assay [7], in [8], in [11], in [15] and in [19] was inactive. Besides, the Potency entry in assay [9], in [10], in assay [12], in assay [13], in [14] and in [17] was “inactive” throughout. Moreover, the Potency result in assay [18] and in assay [20] was “inactive” each time.
As to `CCCNC(C)(C)COC(=O)c1ccccc1`, the molecule was classed as inactive in assay [1], in assay [2], in assay [3], in assay [4], in assay [5] and in [6]. In addition, the molecule was classed as inactive in assay [7], in assay [8], in assay [11] and in assay [15]. The Potency entry in assay [9], in assay [10], in assay [12] and in assay [14] was “inactive” throughout.
As to `CCN1CC(CCN2CCOCC2)C(c2ccccc2)(c2ccccc2)C1=O` (configuration not stated), the call in [1], in assay [2], in assay [3], in [4], in assay [5] and in assay [6] was inactive. The molecule was classed as inactive in [7], in assay [8] and in assay [11]. Moreover, the Potency result in assay [9], in assay [10], in assay [12], in assay [14] and in [20] was “inactive” throughout.
For the molecule `C[C@@H]1CN(c2c(F)c(F)c3c(=O)c(C(=O)O)cn(C4CC4)c3c2F)C[C@H](C)N1`, the molecule was classed as inactive in assay [1], in [2], in [3], in assay [4], in assay [5] and in [6]. The call in assay [7], in assay [8], in assay [11], in [15] and in [19] was inactive. The Potency result in [9], in assay [10], in assay [12], in assay [13], in [14] and in assay [16] was “inactive” throughout. In [17], the Potency was 26.6 µM (active).
Take `CCCOCCC`: the molecule was classed as inactive in [1], in assay [2], in [3], in [4], in assay [5] and in assay [6]. The outcome in [7], in assay [8], in [11] and in assay [15] was inactive. The Potency entry in assay [9], in [10], in [12], in assay [13], in [14] and in assay [18] was “inactive” throughout. Also, the Potency result in [20] is “inactive”.
As for `CC(C)S`, the molecule was called inactive in [1], in assay [2], in assay [3], in assay [4], in assay [5] and in assay [6]. The molecule was classed as inactive in assay [7], in assay [8] and in [11]. In addition, the Potency result in assay [9], in assay [10], in assay [12], in assay [13], in [14] and in [18] was “inactive” in each case. In addition, the Potency entry in [20] was “inactive”.
For the molecule `CC(C)(C)c1ccc(OC(=O)c2ccccc2O)cc1`, the molecule was called inactive in [1], in [2], in assay [3], in [4], in [5] and in assay [6]. Further, the molecule was called inactive in assay [7], in assay [8] and in assay [11]. Further, the Potency result in assay [9], in assay [10] and in assay [14] was “inactive” in each case.
For `COC(=O)c1ccc(OC)cc1`, the outcome in assay [1], in [2], in assay [3], in assay [4], in assay [5] and in assay [6] was inactive. Besides, the outcome in assay [7], in assay [8], in assay [11] and in assay [15] was inactive. The Potency entry in assay [9], in assay [10], in [12], in assay [13], in assay [14] and in assay [20] was “inactive” throughout.
For the molecule `C=CC(C)(O)CC/C=C(\C)CCC=C(C)C` (configuration not stated), the molecule was called inactive in assay [1], in assay [2], in assay [3], in [4], in assay [5] and in assay [6]. Also, the call in assay [7], in assay [8], in assay [11] and in [15] was inactive. Further, the Potency result in assay [9], in assay [10], in assay [12], in [14], in assay [18] and in assay [20] was “inactive” in each case. Further, the Potency entry in assay [13] was “inactive and 4.33 µM (active)”.
As for `COc1ccc(S(=O)(=O)Nc2nnc(CC(C)C)s2)cc1`, the molecule was classed as inactive in assay [1], in assay [2], in assay [3], in assay [4], in [5] and in [6]. The molecule was classed as inactive in [7], in assay [8], in assay [11] and in assay [15]. Moreover, the Potency result in assay [9], in [10], in assay [12], in [13], in assay [14] and in assay [18] was “inactive” each time. For the same molecule, the Potency entry in assay [20] is “inactive”.
For `COc1cc(Cl)ccc1Cl`, the molecule was classed as inactive in [1], in assay [2], in assay [3], in [4], in [5] and in assay [6]. Moreover, the call in assay [7], in assay [8], in assay [11] and in assay [15] was inactive. Further, the Potency result in assay [9], in [10], in assay [12], in assay [13], in assay [14] and in assay [18] was “inactive” each time. The Potency result in [20] was “inactive”.
